G9a block – inhibitors of human histone lysine methyltransferase G9a. hit rate 8.8% among 350,000. G9a H3K9 monomethylation, AlphaScreen, 2 h. Q96KQ7. Potency, µM (top dose mostly 102 µM), without a hit: at the highest dose activity, negative = inhibition, most hits filed as inhibitors; note: % is set by controls: 0 for no effect and ±100 for the full control effect; nearly all actives have a fitted effect of over 75% in size
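Quantitative HTS format: methyltransferase activity on a biotin-tagged H3K9 peptide is measured by AlphaScreen, using a rabbit anti-monomethyl-H3K9 antibody with streptavidin donor and anti-IgG acceptor beads. Final levels are 20 nM enzyme, 500 nM peptide, 20 uM SAM; 2 h RT.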
HP1b chromo inh – inhibitors of HP1-beta chromodomain binding to methylated histone tails | P83916 | AlphaScreen HP1-beta / biotin-H3K9me3 peptide binding | Potency, µM (series often up to 114 µM), inactives show at the top dose activity change, negative = inhibition, hits mostly inhibitors | hit rate 0.56% among 390,000 | AID 540317; note: nearly all actives have a fitted effect of over 70% in size
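AlphaScreen: HP1-beta (50 nM) preformed 30 min with biotin-H3(1-18)K9me3 peptide (50 nM) in PBS pH 7.4, 0.01% Tween-20. Compound added for 30 min at RT, then streptavidin donor/nickel chelate acceptor beads (10 ug/mL) for 30 min.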
BAZ2B inh – inhibitors of human BAZ2B bromodomain; AlphaScreen BAZ2B-H3K14Ac peptide displacement; AID 504333; hit rate 4.4% among 360,000; Potency, µM (series often up to 114 µM), inactives show at the top dose activity change, negative = inhibition, actives largely listed as inhibitors; Q9UIF8; note: % is set by controls: 0 for no effect and ±100 for the full control effect; nearly all actives have a fitted effect of over 60% in size
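BAZ2B 50 nM plus b-H3(5-23)K14Ac 50 nM, PBS pH 7.4/0.01% Tween-20, 30 min RT; compound added (max 110 uM), 30 min RT; streptavidin donor/Ni-chelate acceptor beads 10 ug/mL final, 20 min dark; AlphaScreen read.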
JMJD2A Tudor inh – blocks the human JMJD2A Tudor domain; O75164; AlphaScreen JMJD2A-Tudor / H3K4me3 peptide binding; Potency, µM (titrated, usually from 114 µM), inactives show at the top dose activity change, negative = inhibition, actives largely listed as inhibitors; hit rate 4.4% among 390,000; AID 504339; note: % is set by controls: 0 for no effect and ±100 for the full control effect; nearly all actives have a fitted effect of over 50% in size
Sfp PPTase inh – inhibitors of Bacillus subtilis Sfp phosphopantetheinyl transferase | Q9F4F7 | Biochemical Sfp PPTase activity, qHTS | Potency, µM, for the others: largest response in the series, negative = inhibition, most hits filed as inhibitors | hit rate 3.5% among 310,000 | AID 1490;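 note: the enzyme is Sfp with the accession as filed and its product quenches rhodamine fluorescence; 0% = enzyme reaction without inhibitor and -100% = no enzyme wells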
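Compounds were incubated with enzyme (final 15 nM) for 15 min at room temperature before substrate addition started the reaction. Fluorescence at 525 nm excitation, 598 nm emission was recorded immediately and after 30 minutes.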
L3MBTL1 block – inhibitors of human L3MBTL1; Q9Y468; AlphaScreen L3MBTL1–H3K9me1 peptide binding; Potency, µM (highest dose often 57.1 µM), for inactives: at the top dose activity, negative = inhibition, most hits filed as inhibitors; hit rate 0.66% among 230,000; note: % is set by controls: 0 for no effect and ±100 for the full control effect; nearly all actives have a fitted effect of over 60% in size
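AlphaScreen proximity signal between nickel-chelate acceptor and streptavidin donor beads (final 10 ug/mL) reports binding of 50 nM L3MBTL1 to 75 nM biotin-H3 K9me1 peptide; complex incubated with compounds 30 min at room temperature; cefsulodin titration as control.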
An asterisk follows results filed as active; [ ] = remark or other dose. Shown are actives, neighbours in structure and some others; about 12% of the full set was active somewhere. Calls come from the whole dose curve; as a rule, active = well fitted curve in the direction sought with a large enough effect; inconclusive = small, poorly fitted or top-dose-only effect, or another doubt; inactive = no such curve, though single readings can be large; an effect the other way counts as inactive or inconclusive. Potency is the fitted concentration of half-maximal effect.

How did CC(=O)O[C@@H]1CC2C(C)(C)C(=O)C=C[C@]2(C)C2CC[C@]3(C)C(=CC[C@H]3C3CO[C@@H](C(C)(C)O)[C@H](O)C3)[C@@]21C (stereo partly drawn) do in these assays?
Sfp PPTase inh: 89µM*

Results for Cc1ccc2[nH]c(=O)c(CN(C(=O)c3cccc(Cl)c3)C(C)(C)C)cc2c1 ?
G9a block: -19%[59 µM]; HP1b chromo inh: 22%; BAZ2B inh: -4%; JMJD2A Tudor inh: -13%

What do the screens show for `COc1ccc(NC(=O)C(=O)NCCc2csc(-c3ccc(Cl)cc3)n2)cc1`?
G9a block: 7%[59 µM]; HP1b chromo inh: 11%; BAZ2B inh: 5%; JMJD2A Tudor inh: -11%

Results for O=C(O)CS(=O)(=O)CC(=O)O ?
G9a block: inconclusive; HP1b chromo inh: 6%; BAZ2B inh: 79µM*; JMJD2A Tudor inh: inconclusive; Sfp PPTase inh: 16%; L3MBTL1 block: 7%

How did S=c1[nH]nc(-c2ccco2)n1/N=C/c1ccc(Cl)cc1Cl do in these assays?
G9a block: inconclusive; HP1b chromo inh: -21%; BAZ2B inh: inconclusive; JMJD2A Tudor inh: 40µM*; Sfp PPTase inh: -6%; L3MBTL1 block: -10%

How did COC(=O)c1cc(C(=O)OCC(=O)c2ccc3c(c2)NC(=O)CO3)cc([N+](=O)[O-])c1 do in these assays?
G9a block: 50µM*; HP1b chromo inh: 17%; BAZ2B inh: -6%; JMJD2A Tudor inh: -17%; L3MBTL1 block: 2%

What do the screens show for `CCOC(=O)c1cc(-c2ccccc2)n(-c2cccc(C(=O)Nc3cccc(F)c3)c2)c1C`?
G9a block: -7%[59 µM]; HP1b chromo inh: 31%; BAZ2B inh: -25%; JMJD2A Tudor inh: -32%

What do the screens show for `CCn1c(-c2ccc(Cl)cc2)n[nH]c1=S`?
G9a block: 1.3µM*; HP1b chromo inh: -3%; BAZ2B inh: 3%; JMJD2A Tudor inh: 5µM*; Sfp PPTase inh: 2%

Results for COc1ccc(CC(=O)Nc2nc(-c3ccc(OC)c(OC)c3)cs2)cc1OC ?
G9a block: -17%; HP1b chromo inh: -20%; BAZ2B inh: inconclusive; JMJD2A Tudor inh: inconclusive; Sfp PPTase inh: -12%

How did Cc1ccc(NC(=O)CCN2C(=O)c3cccc4cccc(c34)C2=O)cc1 do in these assays?
G9a block: 7%[59 µM]; HP1b chromo inh: 25%; BAZ2B inh: inconclusive; JMJD2A Tudor inh: -17%; Sfp PPTase inh: -18%

What do the screens show for `CC(NC(=O)c1sc2ncccc2c1-n1cccc1)c1ccccc1` (stereo not drawn)?
G9a block: 6%[59 µM]; HP1b chromo inh: 8%[57 µM]; BAZ2B inh: -18%; JMJD2A Tudor inh: -30%

Results for CCOc1ccccc1NC(=O)Cn1c(=O)n(CCC(C)C)c(=O)c2cccnc21 ?
G9a block: 12%[59 µM]; HP1b chromo inh: 18%; BAZ2B inh: 1%; JMJD2A Tudor inh: -14%

How did CCCCCn1c(CCCNC(=O)c2ccc(Cl)cc2)nc2ccccc21 do in these assays?
G9a block: -7%[59 µM]; HP1b chromo inh: 14%; BAZ2B inh: 2%; JMJD2A Tudor inh: -19%

What do the screens show for `O=C(CCCc1nc2ccccc2s1)Nc1ccccc1`?
G9a block: 20%[59 µM]; HP1b chromo inh: 57%; BAZ2B inh: -14%; JMJD2A Tudor inh: -6%; Sfp PPTase inh: 2%

Results for COc1cccc(-c2nc(NC(C)(C)C)c3ccccc3n2)c1O ?
G9a block: inconclusive; HP1b chromo inh: -10%; BAZ2B inh: inconclusive; JMJD2A Tudor inh: inconclusive; Sfp PPTase inh: inconclusive; L3MBTL1 block: -20%

What do the screens show for `COC(=O)/C=c1/s/c(=C(\C#N)C(=O)NCc2ccco2)n(-c2ccc(C)cc2)c1=O`?
G9a block: inconclusive; HP1b chromo inh: 30%; BAZ2B inh: 3%; JMJD2A Tudor inh: -25%; Sfp PPTase inh: 56µM*; L3MBTL1 block: -8%

How did NCCCC[C@H](NC(=O)[C@H](CCCN=C(N)N)NC(=O)[C@H](CO)NC(=O)[C@H](CCCN=C(N)N)NC(=O)[C@@H](N)Cc1ccc(O)cc1)C(=O)N[C@@H](Cc1ccc(O)cc1)C(=O)N[C@@H](CO)C(=O)N[C@@H](CO)C(=O)N[C@@H](Cc1c[nH]c2ccccc12)C(=O)N[C@@H](Cc1ccc(O)cc1)C(=O)O do in these assays?
Sfp PPTase inh: 9%

How did Cc1cc2cc(CNC(=O)c3cccs3)ccc2n1C do in these assays?
G9a block: 50µM*; HP1b chromo inh: -15%; BAZ2B inh: 50µM*; JMJD2A Tudor inh: inconclusive; Sfp PPTase inh: 45µM*; L3MBTL1 block: -18%

Source: PubChem
